The source of these data is PubChem BioAssay.

Structures are written as SMILES. Active and inactive are the calls of the source.

A short description of test [1]: optical density shifts of acrAB sulA E. coli – strain DRC41, OD650, 48 h, E. coli filamentation inducer project, primary screen (AID 1152).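 Further: E. coli MC1000 strain DRC41 lacking acrAB efflux pump and sulA.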 The following applies: higher = more signal, called active from +8 up or from −8 down.
Test [2] is described as follows: probe aLefty1 binding on compound microarray – biochemical, small-molecule microarray, 635/667 nm fluorescence, primary screen (AID 1153).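 Further: score merges spot fluorescence with signal-to-noise ratio from the scanned slide images.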 The following applies: higher = more signal.
Test [3] can be described thus: plasmodial surface anion channel blockers, osmotic lysis – cell-based, P. falciparum Indochina, OD700, 1 h, primary screen (AID 1154). The following applies: P. falciparum Indochina infected RBC osmotic lysis, higher = more signal, called active from +8 up or from −8 down.
Test [4] in a line: plasmodial surface anion channel blockers, osmotic lysis – cell-based, P. falciparum Indochina, OD700, 2 h, primary screen (AID 1155).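 Further: lysis reports solute entry through the parasite surface anion channel PSAC.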 The following applies: P. falciparum Indochina infected erythrocytes, higher = more signal, called active from +8 up or from −8 down.
The nature of test [5]: changes in parasitized red cell lysis, either direction – P. falciparum Indochina, OD700, 3 h, PSAC antagonist project, primary screen (AID 1156). The following applies: P. falciparum-infected erythrocytes, osmotic lysis, higher = more signal, called active from +8 up or from −8 down.
Test [6] is described as follows: plasmodial surface anion channel blockers, osmotic lysis – cell-based, P. falciparum Indochina, OD700, 18 h, primary screen (AID 1157). The following applies: P. falciparum Indochina infected erythrocytes, osmotic lysis OD700, 18 h; higher = more signal, called active from +8 up or from −8 down.
A short description of test [7]: S6 kinase pathway phospho-S6 level changes – cell-based, A549, cytoblot, luminescence, serum-stimulated, primary screen (AID 1158).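 Further: serum-stimulated A549 lung adenocarcinoma cells; signal is phosphorylated S6 detected by cytoblot immunostaining with HRP secondary.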 The following applies: 5 h, higher = more signal.
The target of test [8] is NADPH oxidase 2 (Homo sapiens) (UniProt P04839). Description: compounds shifting NOX2 Amplex Red fluorescence – cell-based, HEK293-NOX2, PMA-stimulated, NOX inhibitor project, primary screen (AID 1159). Further: test concentration not given here. The following applies: 45 min, higher = more signal, called active from +8 up or from −8 down.
NADPH oxidase 2 (Homo sapiens), sequence (P04839 whole entry, looked up): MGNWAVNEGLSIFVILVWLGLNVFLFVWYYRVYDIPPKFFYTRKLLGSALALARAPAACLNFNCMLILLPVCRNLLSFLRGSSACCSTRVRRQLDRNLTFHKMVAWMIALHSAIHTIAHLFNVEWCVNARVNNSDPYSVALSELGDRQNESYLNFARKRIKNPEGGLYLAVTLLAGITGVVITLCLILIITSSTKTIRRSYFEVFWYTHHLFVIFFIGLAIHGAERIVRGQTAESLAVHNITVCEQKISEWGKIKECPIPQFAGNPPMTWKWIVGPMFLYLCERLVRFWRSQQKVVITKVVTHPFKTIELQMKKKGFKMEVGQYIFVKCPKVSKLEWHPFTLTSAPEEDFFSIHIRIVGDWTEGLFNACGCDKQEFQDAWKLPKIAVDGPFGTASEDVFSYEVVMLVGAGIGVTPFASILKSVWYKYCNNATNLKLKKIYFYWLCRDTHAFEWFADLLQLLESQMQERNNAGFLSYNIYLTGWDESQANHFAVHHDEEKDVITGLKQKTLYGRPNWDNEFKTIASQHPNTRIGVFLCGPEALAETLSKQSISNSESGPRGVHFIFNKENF
Test [9] concerns the target NADPH oxidase 4 (Homo sapiens) (UniProt Q9NPH5). Description: compounds shifting NOX4 Amplex Red fluorescence – cell-based, HEK293-NOX4, tetracycline-induced, NOX inhibitor project, primary screen (AID 1160). The following applies: HEK293-NOX4, Amplex Red H2O2 fluorescence, 45 min; higher = more signal, called active from +8 up or from −8 down.
Test [10] concerns the target NADPH oxidase 5 (Homo sapiens) (UniProt Q96PH1). Description: compounds shifting NOX5 Amplex Red fluorescence – cell-based, HEK293-NOX5, NOX inhibitor project, primary screen (AID 1161). The following applies: HEK293-NOX5, ionomycin, 45 min, higher = more signal.
Test [11] is described as follows: compound effects on lung adenocarcinoma cell viability – A549, calcein-AM fluorescence, 48 h, basal, profiling panel (AID 1162). Further: test concentration not given here. The following applies: higher = more signal.
A short description of test [12]: compound effects on differentiated 3T3-L1 adipocyte viability – cell-based, 3T3-L1 adipocytes, calcein-AM fluorescence, 48 h, basal, profiling panel (AID 1163). Further: test concentration not given here. The following applies: 3T3-L1 adipocytes viability, higher = more signal.
Test [13] is described as follows: compound effects on hepatocellular carcinoma cell viability – HepG2, calcein-AM fluorescence, 48 h, basal, profiling panel (AID 1164). Further: test concentration not given here. The following applies: higher = more signal.
A short description of test [14]: compound effects on multiple myeloma cell viability – MM1S, calcein-AM fluorescence, 48 h, basal, profiling panel (AID 1165).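 Further: viability of MM1S multiple myeloma cells under basal unstimulated conditions; test concentration not given here.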 The following applies: higher = more signal.
The nature of test [15]: calcein-AM signal in unstimulated myeloma cells – cell-based, calcein-AM fluorescence, 48 h, PK04 Diversity Set, profiling panel (AID 1166).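 Further: cells grown under basal conditions without added stimulus; test concentration not given here.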 The following applies: RPMI8226 myeloma viability, higher = more signal.
Test [16] can be described thus: JC-1 mitochondrial signal, unstimulated HepG2 cells – cell-based, JC-1 fluorescence, 24 h, 100 nL compound, profiling panel (AID 1167). Further: test concentration not given here. The following applies: HepG2 mitochondrial potential, higher = more signal.
Test [17] is described as follows: JC-1 mitochondrial signal, unstimulated adipocytes – cell-based, JC-1 fluorescence, 3T3-L1 adipocytes, 24 h, 100 nL compound, profiling panel (AID 1168). Further: test concentration not given here. The following applies: JC-1 mitochondrial fluorescence, higher = more signal, called active from +8 up or from −8 down.
The nature of test [18]: JC-1 mitochondrial signal, unstimulated myeloma cells – cell-based, JC-1 fluorescence, RPMI8226, 24 h, 100 nL compound, profiling panel (AID 1169). Further: test concentration not given here. The following applies: JC-1 mitochondrial potential fluorescence, higher = more signal.
The nature of test [19]: JC-1 mitochondrial signal, unstimulated MM1S myeloma – cell-based, JC-1 fluorescence, 24 h, 100 nL compound, profiling panel (AID 1170). Further: test concentration not given here. The following applies: MM1S mitochondrial potential, higher = more signal.
The nature of test [20]: resazurin metabolic signal in A549 cells – cell-based, resazurin fluorescence, 24 h, PK04 Diversity Set, profiling panel (AID 1171). Further: test concentration not given here. The following applies: A549 viability, higher = more signal, called active from +8 up or from −8 down. On the technique in general: Alamar Blue is a resazurin reagent that responds to reducing activity.

NADPH oxidase 5 (Homo sapiens), sequence (Q96PH1 whole entry, looked up): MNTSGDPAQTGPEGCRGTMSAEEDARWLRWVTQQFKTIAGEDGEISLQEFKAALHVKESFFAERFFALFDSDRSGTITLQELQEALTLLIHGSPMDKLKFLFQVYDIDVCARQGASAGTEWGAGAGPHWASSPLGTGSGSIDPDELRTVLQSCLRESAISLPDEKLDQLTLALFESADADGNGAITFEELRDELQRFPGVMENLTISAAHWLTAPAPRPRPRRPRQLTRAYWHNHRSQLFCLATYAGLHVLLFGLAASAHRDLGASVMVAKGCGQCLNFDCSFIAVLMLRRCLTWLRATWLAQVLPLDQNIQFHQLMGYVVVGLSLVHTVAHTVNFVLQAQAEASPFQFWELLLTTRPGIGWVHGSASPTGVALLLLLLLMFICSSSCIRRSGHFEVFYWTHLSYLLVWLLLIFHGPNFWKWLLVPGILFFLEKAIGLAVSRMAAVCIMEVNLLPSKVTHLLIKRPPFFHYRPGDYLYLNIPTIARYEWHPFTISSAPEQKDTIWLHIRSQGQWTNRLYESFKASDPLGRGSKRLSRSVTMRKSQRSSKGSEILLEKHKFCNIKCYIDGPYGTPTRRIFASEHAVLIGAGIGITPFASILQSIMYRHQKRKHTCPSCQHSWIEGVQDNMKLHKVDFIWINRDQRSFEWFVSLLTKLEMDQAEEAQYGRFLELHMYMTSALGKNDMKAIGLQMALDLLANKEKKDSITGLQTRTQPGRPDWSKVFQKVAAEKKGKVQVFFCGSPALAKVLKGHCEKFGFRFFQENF
NADPH oxidase 4 (Homo sapiens), sequence (Q9NPH5 whole entry, looked up): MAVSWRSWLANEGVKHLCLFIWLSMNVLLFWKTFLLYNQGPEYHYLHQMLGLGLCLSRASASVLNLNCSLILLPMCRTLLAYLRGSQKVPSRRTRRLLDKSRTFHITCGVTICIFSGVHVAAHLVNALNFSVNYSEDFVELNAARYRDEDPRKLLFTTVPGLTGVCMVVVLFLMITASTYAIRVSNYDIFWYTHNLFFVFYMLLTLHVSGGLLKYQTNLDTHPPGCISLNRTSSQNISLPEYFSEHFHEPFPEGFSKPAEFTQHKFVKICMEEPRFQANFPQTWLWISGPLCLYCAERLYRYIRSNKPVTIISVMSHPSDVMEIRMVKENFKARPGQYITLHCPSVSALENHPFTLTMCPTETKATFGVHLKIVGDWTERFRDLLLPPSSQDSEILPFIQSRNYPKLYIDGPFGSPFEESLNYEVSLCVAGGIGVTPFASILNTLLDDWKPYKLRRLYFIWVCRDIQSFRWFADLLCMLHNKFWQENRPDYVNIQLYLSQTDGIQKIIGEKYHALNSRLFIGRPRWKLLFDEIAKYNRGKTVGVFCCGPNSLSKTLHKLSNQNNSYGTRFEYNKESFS

Consider `CC(C)[Si]1(C(C)C)O[C@@H](c2ccccc2)c2cc(C3CC3)nc(-c3ccccc3)c21`, for which the z-score in test [1] is -1.02 (inactive); in [3], 1.27 (inactive); in [4] it was 0.389 (inactive); in test [5], -0.0854 (inactive); in [6] it was -0.0349 (inactive); in test [7] it was 0.19. Moreover, the z-score in [8] is -0.305 (inactive); in test [9], 0.504 (inactive); in test [10] it was 0.0972; in test [11], -0.447; in test [12], -0.483; in test [13], -0.244. The z-score in test [14] is -2.2; in [15] it was -1.35; in test [16], -1.8; in test [17], -0.092 (inactive); in [18] it was -0.781; in test [19], -0.192. Besides, the z-score in [20] is 1.44 (inactive). The compound further had a composite z-score in [2] of -0.108.

On to `CO[C@@H]1COC(=O)CCC[C@@H](C)[C@H](OC)COC(=O)[C@H](Cc2ccccc2)NC(=O)CC=C[C@H]1C`, for which the z-score in test [1] was 0.585 (inactive); in test [3], 1.99 (inactive); in test [4] it was 1.07 (inactive); in test [5], 1.21 (inactive); in [6] it was 0.368 (inactive); in [7], 1.02. For the same compound, the z-score in [8] was 0.0908 (inactive); in test [9], -0.255 (inactive); in [10] it was -0.444; in test [11], 0.0498; in test [12], 0.134; in [13], -0.829. Moreover, the z-score in test [14] is 0.355; in test [15], -1.25; in [16], 2.07; in test [17], -1.18 (inactive); in [18], 0.256; in test [19] it was -0.479. For the same compound, the z-score in test [20] was 0.451 (inactive). In addition, the composite z-score in test [2] was -0.235.

With `O=C1[C@H]2[C@H]3[C@H](O)[C@H](O)CC(=NO[C@@H]4O[C@H](CO)[C@@H](O)[C@H](O)[C@H]4O)[C@@H]3CC[C@H]2C(=O)N1Cc1ccc2c(c1)OCO2`, the z-score in test [1] was -0.161 (inactive); in test [3] it was 5.54 (inactive); in test [4] it was 0.373 (inactive); in [5], 1.3 (inactive); in [6], 0.404 (inactive); in test [7], 0.117. For the same compound, the z-score in test [8] was -0.486 (inactive); in [9], 0.295 (inactive); in test [10], -0.163; in test [11], -0.575; in test [12], 1.13; in test [13], -0.874. In addition, the z-score is -0.778 in [14]; -1.06 in [15]; 0.221 in [16]; -1.34 (inactive) in [17]; -0.981 in test [18]; 0.386 in [19]. Moreover, the z-score in test [20] is 0.159 (inactive). The composite z-score in test [2] is -0.0016.

`C=COC[C@H]1CN2[C@@H](CC[C@@H](C)[C@@H]2c2ccc(Br)cc2)C(=O)O1`: the z-score in test [1] was -1.63 (inactive); in test [3], -0.591 (inactive); in [4], -2.06 (inactive); in test [5], -0.655 (inactive); in [6], -1.99 (inactive); in test [7] it was 1.54. In addition, the z-score in [8] is -0.427 (inactive); in test [9], 0.102 (inactive); in test [10], 0.574; in test [11], 0.197; in test [12] it was 0.34; in [13], 1.3. Further, the z-score in [14] was 0.48; in [15], -0.228; in test [16], 0.244; in test [17] it was 1.39 (inactive); in [18], -0.56; in test [19], 0.252. Besides, in test [20], the z-score is -0.0242 (inactive). Moreover, the composite z-score in [2] came to 0.0402.

As to `CC(C)=C1C(=O)C(c2ccccc2)=C2CN3C(=O)N(CCc4ccccc4)C(=O)[C@]3(Cc3ccc(F)cc3)[C@H]21`, the z-score in test [1] was -2.71 (inactive); in test [3], 20.9 (active); in test [4] it was 4.68 (inactive); in test [5] it was 1.48 (inactive); in [6], 0.813 (inactive); in test [7] it was -0.51. Also, the z-score in test [8] was -0.578 (inactive); in test [9] it was -1.03 (inactive); in test [10], -1.11; in [11], -0.751; in test [12], -0.0154; in test [13], -0.435. Further, the z-score in test [14] was -0.871; in test [15], -0.975; in test [16] it was 1.07; in test [17], -1.68 (inactive); in test [18] it was -0.0557; in test [19], -0.339. For the same compound, the z-score in test [20] is 0.0406 (inactive). The composite z-score in test [2] stood at 0.318.

In the case of `COCCOC(=O)N1C(=O)[C@@]2(c3cc(C#Cc4ccc(OC)cc4)ccc31)[C@H](c1ccc(O)cc1)N1[C@H](c3ccccc3)[C@H](c3ccccc3)OC(=O)[C@H]1[C@@H]2C(N)=O`, the z-score in [1] is 0.0372 (inactive); in test [3], 6.02 (inactive); in test [4] it was 1.5 (inactive); in [5], -0.407 (inactive); in [6], 0.954 (inactive); in [7], -0.0604. For the same compound, the z-score in [8] is 0.782 (inactive); in test [9], 0.689 (inactive); in test [10] it was 0.305; in test [11] it was -0.64; in test [12], 0.38; in test [13] it was -0.531. Also, the z-score was -2.08 in [14]; -3.7 in [15]; -1.74 in test [16]; 0.563 (inactive) in test [17]; -0.896 in [18]; -0.721 in test [19]. In addition, in test [20], the z-score is -1.51 (inactive). This compound also had a composite z-score in test [2] of -0.303.

Consider `COc1ccc(O[C@H]2C=C[C@@H](c3ccccc3)O[C@@H]2COC(=O)CCC(C)=NO[C@H](C)c2cn([C@@H]3COC[C@H]3O)nn2)cc1`, for which the z-score in [1] is 0.451 (inactive); in test [3] it was 5.05 (inactive); in [4], 0.0624 (inactive); in test [5], 1.63 (inactive); in test [6], -0.908 (inactive); in [7] it was 0.607. Besides, the z-score is -4.13 (inactive) in test [8]; -0.691 (inactive) in [9]; -4.98 in test [10]; -1.24 in test [11]; -0.547 in test [12]; -1.22 in test [13]. Besides, the z-score in test [14] is -0.913; in [15], -1.22; in [16] it was -1.63; in test [17], -1.03 (inactive); in [18], 0.923; in test [19], -1.25. Besides, the z-score in test [20] was 1.47 (inactive). The compound also gave a composite z-score in test [2] of -0.0501.

On to `CN(C)c1ccc(C(O)C2C=CC3C(=O)N(c4ccccc4)C(=O)C3N2Nc2ccccc2F)cc1` (stereo not given), for which the z-score in [1] is -1.4 (inactive); in test [3] it was 4.37 (inactive); in [4], 1.2 (inactive); in test [5], 0.252 (inactive); in test [6] it was 0.586 (inactive); in [7], -0.288. Further, the z-score is -2.5 (inactive) in [8]; -4.43 (inactive) in test [9]; -3.99 in [10]; -0.225 in test [11]; -0.528 in test [12]; -0.799 in test [13]. The z-score is -0.343 in test [14]; -1.18 in test [15]; -2.24 in test [16]; -1.08 (inactive) in test [17]; 0.109 in [18]; -0.0359 in test [19]. In addition, the z-score in test [20] was -0.416 (inactive). The same compound displayed a composite z-score in [2] of 0.284.
